The values below come from PubChem BioAssay (NCATS).

Records with an inconclusive call do not appear. Calls of active or inactive are those of the source. The call rests on the fitted dose curve; in most records, active means well fitted cell-killing curve with a large enough effect; inconclusive means small, poorly fitted or top-dose-only effect; inactive means flat fitted curve, though single readings scatter.

This assay in a line: Cell Viability - N2a (AID 540).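 Further: plate controls were DMSO alone for no effect and tamoxifen control for full effect; nearly all actives have a fitted effect of over 45% in size.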 The note with it: N2a mouse neuroblastoma cell viability; activity change, negative = cytotoxicity: at 92.2 µM (top of the series). The source says:
NIH Chemical Genomics Center [NCGC]
NIH Molecular Libraries Screening Centers Network [MLSCN]
National Institutes of Environmental Health Sciences [NIEHS]
National Toxicology Program [NTP]
We have developed a 1536-well cell-based assay for quantitative high throughput screening (qHTS) against a number of cell lines to determine in vitro cytotoxicity of small molecules. This particular assay uses the N2a cell line which is derived from mouse neuroblastoma.
NCGC Assay Protocol Summary:
The CellTiter-Glo luminescent cell viability assay (Promega) is a homogeneous method to measure the number of viable cells in culture. The end point readout of this assay is based on quantitation of intracellular ATP, an indicator of metabolic activity, using the luciferase reaction. Luciferase catalyzes the oxidation of beetle Luciferin to oxyluciferin and light in the presence of ATP. The luminescent signal is proportional to amount of ATP present.
Using the CellTiter-Glo luminescent cell viability assay, the amount of cellular ATP was measured in the N2a cell line with complete culture medium following compound treatment for 40 hours. The assay was performed in opaque white Kalypsys 1536-well plates. In the screen, tamoxifen and doxorubicin were used as positive controls. Library compounds were measured for their ability to cause acute toxicity in the cell line, as reflected by a decrease in intracellular ATP levels, in a concentration-dependent manner. […] AC50 values were determined from concentration-response data modeled with the standard Hill equation.
qHTS protocol for CellTiter Glo N2a cellular assay
[Step] [Parameter] [Value] [Description]
1. Reagent; 5 uL; 1500 N2a cells/well
2. Time; 5 hr; 37 °C incubation
4. Controls; 23 nL; Tamoxifen 0.34 uM to 100 uM & Doxorubicin 0.02 nM to 100 uM
5. Time; 40 hr; 37 °C incubation
6. Reagent; 5 uL; CellTiter Glo reagent
7. Time; 20 min; Room Temperature
8. Detection; Luminescence; Viewlux plate reader
Keywords: cell viability, cytotoxicity, N2a cell line, luminescence, NTPHTS, NTPHTS_NCGC, NIEHS, EPA, DSSTox, MLSMR, MLSCN, NIH Roadmap, qHTS, NCGC
Regarding `C=CC(=O)NC(C)C`, the activity change, negative = cytotoxicity is 4.17% (inactive).

Turning to `CC(O)COC(C)(C)C` (stereo not given), the activity change, negative = cytotoxicity is 1.08% (inactive).

`C=CCCCC`: the activity change, negative = cytotoxicity is 6.23% (inactive).

As to `CCCCOCCOCCSC#N`, the activity change, negative = cytotoxicity was 0.328% (inactive).

For `O=[N+]([O-])c1ccccc1CCO`, the activity change, negative = cytotoxicity is -12.5% (inactive).

For the compound `C=C(C)C1CC=C(C)C(OC(C)=O)C1` (stereo not given), the activity change, negative = cytotoxicity is -2.86% (inactive).

Regarding `C[C@@H]1CC2(OC[C@]3(C)O[C@H]23)O[C@H]2C[C@@]3(C)[C@@H]4CC[C@H]5C(C)(C)C(O[C@@H]6OC[C@@H](O)[C@H](O)[C@H]6O)CC[C@@]56C[C@@]46CC[C@]3(C)[C@@H]12` (stereo not given in full), the activity change, negative = cytotoxicity was 11% (inactive).

Consider `O=P(O)(OCc1ccccc1)OCc1ccccc1`, for which the activity change, negative = cytotoxicity is 4.67% (inactive).

For the compound `O=C(Cl)c1cccc([N+](=O)[O-])c1`, the activity change, negative = cytotoxicity was 5.21% (inactive).

Consider `CC(=O)c1cccc([N+](=O)[O-])c1`, for which the activity change, negative = cytotoxicity is 0.298% (inactive).

Regarding `COc1ccc(OC)cc1`, the activity change, negative = cytotoxicity is 0.243% (inactive).

Take `NC(=O)NC(N)=O`: the activity change, negative = cytotoxicity is -8.97% (inactive).

Regarding `CC(=O)OC(C)=O`, the activity change, negative = cytotoxicity was 1.01% (inactive).

In the case of `CCCC(C)CO` (stereo not given), the activity change, negative = cytotoxicity was 3.82% (inactive).

`O=C(O)c1ccc(C(=O)O)cc1`: the activity change, negative = cytotoxicity was 0.102% (inactive).

`O=[N+]([O-])c1cccc(C(F)(F)F)c1`: the activity change, negative = cytotoxicity was 4.54% (inactive).

As for `Cc1cc(C)cc(O)c1`, the activity change, negative = cytotoxicity is -1.73% (inactive).

For the compound `CCCCC(CC)CNCC(CC)CCCC` (stereo not given), the activity change, negative = cytotoxicity is -7.79% (inactive).

Turning to `Nc1ccccc1[N+](=O)[O-]`, the activity change, negative = cytotoxicity is -9.35% (inactive).

Take `O=C(O)CNC(=O)c1ccc([N+](=O)[O-])cc1`: the activity change, negative = cytotoxicity was -8.74% (inactive).

For `Nc1ccc(F)cc1F`, the activity change, negative = cytotoxicity was -8.92% (inactive).

On to `C/C(C=O)=C/c1ccccc1`, for which the activity change, negative = cytotoxicity is -1.48% (inactive).

In the case of `Nc1cccc(N)c1`, the activity change, negative = cytotoxicity is -0.534% (inactive).

As to `COC(=O)CCCC(=O)OC`, the activity change, negative = cytotoxicity was 3.33% (inactive).

For the compound `O=[N+]([O-])c1ccc(Cl)cc1Cl`, the activity change, negative = cytotoxicity was 10.8% (inactive).

Turning to `COc1cccc(N)c1`, the activity change, negative = cytotoxicity is -15.1% (inactive).

With `NC(=O)c1ccccc1[N+](=O)[O-]`, the activity change, negative = cytotoxicity was -5.05% (inactive).

For the compound `BrC(Br)C(Br)Br`, the activity change, negative = cytotoxicity is 7.56% (inactive).

Consider `CC(O)CC(C)O` (stereo not given), for which the activity change, negative = cytotoxicity is -8.39% (inactive).

Take `Nc1ccc([N+](=O)[O-])c(N)c1`: the activity change, negative = cytotoxicity is 0.888% (inactive).

On to `CCCCC(C=O)CC` (stereo not given), for which the activity change, negative = cytotoxicity was 2.46% (inactive).

As for `NC(=O)c1cccc([N+](=O)[O-])c1`, the activity change, negative = cytotoxicity is -1.6% (inactive).

As for `Cc1cccc(C)c1O`, the activity change, negative = cytotoxicity was -7.98% (inactive).

Regarding `Nc1nc(CC(=O)O)cs1`, the activity change, negative = cytotoxicity was 6.3% (inactive).

As for `Cc1ccc(C(C)(C)C)cc1`, the activity change, negative = cytotoxicity was -7.24% (inactive).

Turning to `Cc1ccc(C)o1`, the activity change, negative = cytotoxicity is -9.8% (inactive).

Regarding `Cc1cc(C)cc([N+](=O)[O-])c1`, the activity change, negative = cytotoxicity is -7.51% (inactive).

With `Cc1ccc(Cl)cc1N`, the activity change, negative = cytotoxicity was -10.6% (inactive).

Take `NC(=O)CCCCC(N)=O`: the activity change, negative = cytotoxicity was -5.03% (inactive).

In the case of `Nc1cccc(O)c1`, the activity change, negative = cytotoxicity is 4.14% (inactive).
